D2 ag-1 – activates the human D2 dopamine receptor; AID 485358; P14416; HEK293 T-REx D2 cells, calcium flux agonist mode; activation, % at 2 µM; 340,000 compounds, 0.53% hits;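 active = activation over 3 SD above normal in the single-dose calcium agonist read, cut at about 30% in these data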
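In this primary screen, compounds producing a positive calcium signal within 180 s of addition to tetracycline-induced, force-coupled HEK293 Trex D2 cells are flagged; cells are dye-loaded with a no-wash calcium kit beforehand.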
D2 ag-2 – activates the human D2 dopamine receptor; DiscoveRx PathHunter D2 beta-arrestin, luminescence, 90 min; 100% = 57 uM dopamine signal; 360,000 compounds, 0.084% hits; P14416; AID 624465; activation, % (no concentration beside the values); in the data active = activation above about 40%; inconclusive = between about 15% and that limit
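DiscoveRx PathHunter D2 beta-arrestin cells (2,100/well) attached overnight, then compound-stimulated 90 min at 37 C in HBSS/10 mM HEPES/0.1% Tween-20 buffer; beta-galactosidase complementation read by luminescence after 1 h at ambient temperature. Dopamine 57 uM final (EC100) as control.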
D2 PAM-1 – positive allosteric modulators of human D2 dopamine receptor | P14416 | DiscoveRx D2 beta-arrestin cells, luminescence, 90 min; 100% = 57 uM dopamine signal | potentiation, % (concentration not given with the values) | 360,000 compounds, 0.23% hits | AID 624464; in the data active = potentiation above about 50%; inconclusive = mostly about 30% to 49%
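D2 cells co-treated with compound plus 50 nM dopamine (EC20) for 90 min at 37 deg C to detect potentiation. Beta-arrestin recruitment was read as enzyme-fragment luminescence after 1 h at ambient temperature. Full response was set by 57 uM dopamine.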
D2 PAM-2 – D2 dopamine receptor (human) potentiation; P14416; HEK293 T-REx D2, calcium flux, EC20 dopamine potentiation; potentiation, % at 10 µM; 340,000 compounds, 0.34% hits; AID 485347;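 active = potentiation over 3 SD above the plate norm, cut at about 30% in these data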
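Primary screen. Calcium kinetics in induced HEK293 T-REx D2 cells: compound pre-addition 180 s, EC20 dopamine, 180 s more.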
D2 antagonist – antagonists of human D2 dopamine receptor. P14416. HEK293 TREx D2 cells, calcium flux, dopamine EC80. inhibition, % at 10 µM. 340,000 compounds, 2% hits. AID 485344; in the data active = inhibition above about 30%; inactive = below that, where a call was filed
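Antagonism is scored as inhibition of an EC80 dopamine-evoked calcium signal in a force-coupled, tetracycline-inducible HEK293 T-REx D2 line, with compound present 180 s before agonist.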
D3 arrestin ag – confirmation of human D3 dopamine receptor agonists, beta-arrestin; shares compounds with D2 ag-1; DiscoveRx D3 beta-arrestin cells, luminescence, 90 min; Potency, µM (highest dose often 76.9 µM), actives largely listed as activators; 2,300 compounds, 4% hits; note: nearly all actives have a fitted effect of over 70% in size
Target sequence (P35462 whole entry, looked up): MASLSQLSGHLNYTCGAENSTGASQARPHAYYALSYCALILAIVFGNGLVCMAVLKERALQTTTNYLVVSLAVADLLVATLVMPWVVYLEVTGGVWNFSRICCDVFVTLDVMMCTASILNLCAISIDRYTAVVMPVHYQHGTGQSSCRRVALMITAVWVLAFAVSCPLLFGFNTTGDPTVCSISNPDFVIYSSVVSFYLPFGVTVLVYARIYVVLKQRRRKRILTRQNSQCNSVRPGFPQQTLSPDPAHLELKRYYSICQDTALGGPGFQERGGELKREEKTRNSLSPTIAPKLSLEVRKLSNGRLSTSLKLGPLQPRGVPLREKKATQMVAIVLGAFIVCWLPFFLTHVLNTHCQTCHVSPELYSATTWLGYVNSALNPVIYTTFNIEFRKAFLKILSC
D2 ag-3 – counter-screen for D3 agonists: human D2 dopamine receptor agonism | Potency, µM (titrated, usually from 76.9 µM), usual class: activators | shares compounds with D2 ag-1 | DiscoveRx PathHunter D2 beta-arrestin, luminescence, 90 min; response scale: percent relative to full dopamine signal | AID 720507 | 2,300 compounds, 5.9% hits; note: nearly all actives have a fitted effect of over 70% in size
A number is an active result; i = inactive; ? = inconclusive; nt = not tested or not shown. Only some compounds are listed: those with a hit (about 2.4% of all), similar ones and a draw of the others. Unless noted, calls come from the whole dose curve; as a rule, active = well fitted activation curve with a large enough effect; inconclusive = small, poorly fitted or top-dose-only effect; inactive = flat fitted curve, though single readings scatter.

SMILES | D2 ag-1 | D2 ag-2 | D2 PAM-1 | D2 PAM-2 | D2 antagonist | D3 arrestin ag | D2 ag-3
CCCC(=O)Nc1ccc2c(c1)nc(CCN1CCN(c3ccccn3)CC1)n2C | 67 | i | i | i | 47 | ? | ?
O=C(NCCCN1CCN(c2ccccc2F)CC1)Nc1ccccc1[N+](=O)[O-] | 73.5 | ? | i | i | 99.0 | i | ?
Cc1ccc2[nH]c3c(c2c1)CCCC3=O | i | i | i | i | i | nt | nt
O=C(/C=C/c1ccc(S(=O)(=O)N2CCOCC2)cc1)N1CCN(c2ccc(F)cc2)CC1 | i | i | i | i | i | nt | nt
Cc1ccccc1CNC(=O)C1CCN(c2nnc(-n3c(C)ccc3C)s2)CC1 | i | nt | nt | i | nt | nt | nt
c1ccc(CCCN2CCN(c3ccccc3)CC2)cc1 | i | i | i | i | 79 | i | i
COc1cc2c(C#CCCO)c(-c3ccc(C#N)cc3)oc(=O)c2cc1OC | i | i | i | i | i | i | i
O=C(C1=C(O)/C(=C/c2ccc(O)cc2)CCC1)C(F)(F)F | i | i | i | i | i | i | i
COc1ccc(/C(C)=N/NC(=O)c2nnn(-c3nonc3N)c2-c2cccs2)cc1 | i | i | i | i | i | i | i
CC(=O)Nc1ccc(CN(C)c2c(C)nc3ccc(C(=O)NCCCN4CCCC4=O)cn23)cc1 | nt | i | i | nt | nt | nt | nt
CN1C(=O)c2cccc3c(S(=O)(=O)Nc4cccc(C(=O)O)c4)ccc1c23 | i | nt | nt | i | nt | nt | nt
CSc1nc(Nc2ccc(C)cc2C)cc(-c2ccccc2)n1 | i | nt | nt | i | nt | nt | nt
CSc1nnc(C)c(=O)n1COC(=O)c1ccccc1 | i | i | i | i | i | nt | nt
CC(CCN1CCN(c2ccccn2)CC1)c1ccccc1 (stereo not drawn) | 74 | ? | i | i | 63 | ? | ?
CCOc1ccc(-n2c(SCc3nc(-c4ccc(C)cc4)no3)nnc2-c2ccncc2)cc1 | 47 | i | i | i | i | i | i
CC(C)C(=O)Nc1ccc2c(c1)nc(CCN1CCN(c3ccccc3)CC1)n2C | 61 | i | i | i | i | ? | i
CC(=O)Nc1nonc1-c1nnc(SCC(=O)Nc2ccc(C)cc2C)n1C | i | nt | nt | i | nt | nt | nt
CCN1C=C(Cc2cccs2)C2=C(C1)C(c1cccs1)C(C#N)=C(N)O2 (stereo not drawn) | 44 | i | i | i | 81 | i | i
COc1ccc(CC(=O)Nc2c(C(=O)N3CCN(c4ccccc4)CC3)oc3ccccc23)cc1OC | i | i | i | i | i | nt | nt
COCCN(C(=O)C1=COCCO1)c1c(N)n(CC(C)C)c(=O)[nH]c1=O | i | i | i | i | i | i | i
CCCCn1c(N)c(N(CCOC)C(=O)c2c(CC)noc2C)c(=O)[nH]c1=O | i | i | i | i | i | nt | nt
CCc1ccc(CN2CCCC(CCC(=O)N3CCN(c4ccccn4)CC3)C2)o1 (stereo not drawn) | i | i | i | i | i | i | i
Cc1cc(C)nc(/N=C(\N)Nc2ccc(CC(=O)OC(C)C)cc2)n1 | 33.2 | i | i | i | 58.6 | i | ?
CCOC(=O)c1cc(S(=O)(=O)N2CCN(Cc3ccccc3)CC2)cn1C | i | i | i | i | i | nt | nt
C/C(=N\NC(=S)NC1CCCCC1)c1ccccc1 | 45 | i | i | i | 41 | i | i
SMILES | D2 ag-1 | D2 ag-2 | D2 PAM-1 | D2 PAM-2 | D2 antagonist | D3 arrestin ag | D2 ag-3
CSc1ccc(NC(=O)NCCCN2CCN(c3ccccc3F)CC2)cc1 | 69.4 | ? | i | i | 100.3 | ? | ?
CCCn1c(-c2ccc(OC)cc2)nc2ccccc21 | i | i | i | i | i | i | ?
COc1ccc(CC(=O)OCC(=O)Nc2ccc(Cl)cc2C)cc1 | nt | i | i | nt | nt | nt | nt
CCOC(=O)C(CC)Sc1nnc2[nH]c(=O)cc(C)n12 (stereo not drawn) | i | nt | nt | i | nt | nt | nt
O=C(NCCN1CCN(c2ccccc2)CC1)Nc1ccccc1Br | 59.2 | i | i | i | 76.0 | i | i
O=S(=O)(NCCc1csc(-c2cccnc2)n1)c1cc(F)ccc1F | i | i | i | i | 39 | i | i
CN(c1ccccc1)S(=O)(=O)c1ccc(NC(=O)c2nc(S(C)(=O)=O)ncc2Cl)cc1 | i | i | i | i | i | i | i
Fc1cccc(CN2CCN(c3ncccn3)CC2)c1 | 77 | 80 | 55 | i | 83 | ? | 1.4µM
O=C(O)/C=C/C(=O)NCCCc1ccccc1 | i | i | i | i | i | i | i
O=C(NNS(=O)(=O)c1ccccc1[N+](=O)[O-])c1cccc(Cl)c1 | 51 | i | i | i | i | i | i
Cc1ccc(NC(=O)c2cnn(-c3ccc(C)c(C)c3)c2C2CCN(C(=O)OC(C)(C)C)CC2)c(C)c1 | i | nt | nt | i | nt | nt | nt
CCCCN(C)CCNC(=O)c1ccc2c(c1)NC(=O)C(N1CCCCC1)S2 (stereo not drawn) | 50 | i | i | i | 73 | ? | i
CCc1nnc(SCC(=O)Nc2ccc(F)cc2F)c2cc3sc(C)cc3n12 | i | nt | nt | i | nt | nt | nt
CCN(CC)S(=O)(=O)c1ccc2c(c1)N(CC(=O)N1CCN(c3ccc(OC)cc3)CC1)C(=O)CO2 | i | nt | nt | i | nt | nt | nt
NC(=O)c1c(NC(=O)CS(=O)(=O)c2ccc(Cl)cc2)sc2c1CCCC2 | nt | nt | nt | i | nt | nt | nt
CCN(C(=O)c1cccc(S(=O)(=O)N(C)C)c1)C12CC3CC(CC(C3)C1)C2 | i | i | i | i | i | nt | nt
Cc1sc(NC(=S)NC(=O)c2ccco2)c(C(N)=O)c1C | i | i | i | i | i | nt | nt
Cc1nc(-n2nnc3ccccc32)c2c3c(sc2n1)CCCC3 | i | i | i | i | i | nt | nt
Cc1ccc(N2CC(C(=O)Nc3ccc4c(c3)OCO4)CC2=O)cc1 (stereo not drawn) | i | i | i | i | i | nt | nt
COc1ccccc1C(=O)NNC(=O)c1ccc(O)cc1 | nt | i | i | nt | nt | nt | nt
CCN(CC)S(=O)(=O)c1cccc(S(=O)(=O)N2CCCCC2)c1 | 36.4 | i | i | i | i | i | i
COCCN(C(=O)c1ccccc1F)c1nnc(-c2ccc(OC)cc2)s1 | i | i | i | i | i | nt | nt
CCCS(=O)(=O)NC(=O)C1(C)CCN(C(=O)c2ccccc2OC(C)=O)C1 (stereo not drawn) | nt | i | i | nt | nt | nt | nt
Cc1ccc(NC(=O)c2nc(S(=O)(=O)Cc3ccccc3C)ncc2Cl)cc1C | i | i | i | i | 34 | i | i
Clc1ccc(CN2CCN(c3ncccn3)CC2)cc1Cl | 80 | 65 | i | i | 77 | ? | 14µM

Screening results from PubChem.
